Hits are enriched below; roughly 2.4% of the tested compounds scored in any of these assays.
D2 PAM-1 = positive allosteric modulators of human D2 dopamine receptor; DiscoveRx D2 beta-arrestin cells, luminescence, 90 min; 100% = 57 uM dopamine signal; potentiation, % (concentration not given with the values); 360,000 tested, 0.23% active; AID 624464; in the data active = potentiation above about 50%; inconclusive = mostly about 30% to 49%
Target sequence (P14416 whole entry, looked up): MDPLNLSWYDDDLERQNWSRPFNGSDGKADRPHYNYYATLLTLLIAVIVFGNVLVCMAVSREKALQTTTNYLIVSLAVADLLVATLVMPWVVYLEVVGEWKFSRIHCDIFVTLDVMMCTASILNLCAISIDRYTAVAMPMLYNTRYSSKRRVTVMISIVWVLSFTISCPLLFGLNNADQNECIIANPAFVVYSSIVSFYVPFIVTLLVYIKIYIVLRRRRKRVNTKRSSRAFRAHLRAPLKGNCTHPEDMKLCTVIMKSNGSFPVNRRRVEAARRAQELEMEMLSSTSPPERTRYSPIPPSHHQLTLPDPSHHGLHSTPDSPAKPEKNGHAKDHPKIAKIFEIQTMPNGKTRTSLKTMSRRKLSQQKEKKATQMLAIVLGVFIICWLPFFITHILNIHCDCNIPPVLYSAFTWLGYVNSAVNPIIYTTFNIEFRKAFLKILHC
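D2 cells co-treated with compound plus 50 nM dopamine (EC20) for 90 min at 37 deg C to detect potentiation. Beta-arrestin recruitment was read as enzyme-fragment luminescence after 1 h at ambient temperature. Full response was set by 57 uM dopamine.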
D2 PAM-2 = D2 dopamine receptor (human) potentiation; P14416; HEK293 T-REx D2, calcium flux, EC20 dopamine potentiation; potentiation, % at 10 µM; 340,000 tested, 0.34% active; AID 485347;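 active = potentiation over 3 SD above the plate norm, cut at about 30% in these data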; note: 0% is about no effect
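Calcium flux readout, no-wash dye, 1 read/s. Inducible HEK293 Trex D2 line, overnight 30 C. Compound alone 180 s (agonist flags), then EC20 dopamine, another 180 s to score potentiation.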
D2 antagonist = antagonists of human D2 dopamine receptor. 340,000 tested, 2% active. HEK293 TREx D2 cells, calcium flux, dopamine EC80. inhibition, % at 10 µM. AID 485344. P14416; in the data active = inhibition above about 30%; inactive = below that, where a call was filed; note: 0% is about no effect
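Compounds are added to dye-loaded, induced HEK293 T-REx cells coupled to calcium release via D2; after a 3 min kinetic read an EC80 dopamine stimulus is given and fluorescence is recorded for 3 more min.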
D2 ag-1 = D2 dopamine receptor (human) agonism; P14416; 340,000 tested, 0.53% active; activation, % at 2 µM; AID 485358; HEK293 T-REx D2 cells, calcium flux agonist mode;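 active = activation over 3 SD above normal in the single-dose calcium agonist read, cut at about 30% in these data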; note: 0% is about no effect
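Agonism is scored from calcium flux in a force-coupled, inducible HEK293 cell line expressing D2, read kinetically for 180 s after compound addition against dopamine controls.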
D2 ag-2 = agonists of human D2 dopamine receptor (beta-arrestin); AID 624465; DiscoveRx PathHunter D2 beta-arrestin, luminescence, 90 min; 100% = 57 uM dopamine signal; 360,000 tested, 0.084% active; activation, % (test concentration not listed); in the data active = activation above about 40%; inconclusive = between about 15% and that limit
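Agonist mode: compounds alone added to overnight-plated D2 PathHunter cells for 90 min at 37 C, with 57 uM final dopamine (EC100) defining full response. Beta-arrestin recruitment detected by chemiluminescent reagent, read after 1 h at ambient temperature.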
Active calls of the source: *; u = inconclusive; x = no result given.

SMILES | D2 PAM-1 | D2 PAM-2 | D2 antagonist | D2 ag-1 | D2 ag-2
Cc1ccc(/C=N/NC(=O)CNC(=O)c2cccc([N+](=O)[O-])c2C)o1 | -5 | 38* | 2 | 1 | -6
Cc1cc2ncn(/N=C/c3cccnc3)c2cc1C | -23 | 0 | -3 | 0 | -2
CCOC(=O)c1ccc(Nc2c(-c3ccc(O)cc3)nc3nc[nH]n23)cc1 | x | 4 | x | 0 | x
COc1cc(NC(=O)c2ccc3c(SCC(=O)O)c4c(nc3c2)CCC4)cc(OC)c1OC | -10 | -11 | 36* | -1 | -2
Nc1ccc(-c2nc3ncccc3o2)cc1 | -1 | 2 | 33* | 0 | -3
CCOc1ccc2noc3c2c1C(=O)c1ccccc1-3 | 5 | x | x | x | 2
CCOC(=O)c1cccc(NC(=O)CCCn2nc(C)c3c(C)n(-c4ccccc4)nc3c2=O)c1 | x | -4 | x | x | x
COc1ccc(S(=O)(=O)N(Cc2cccnc2)Cc2cc3ccccc3[nH]c2=O)cc1 | 4 | 5 | 8 | 1 | 3
CN1/C(=C\C(=O)C(F)F)C(C)(C)c2ccccc21 | -12 | -4 | 47* | 0 | 1
Cc1ccc([N+](=O)[O-])cc1N/C=C1\CCCCC1=O | -6 | 11 | 52* | -1 | -2
O=C(NCCS(=O)(=O)N1CCN(c2ccccc2)CC1)C1CC(=O)N(c2ccc(F)cc2)C1 (stereo unspecified) | -6 | -6 | 32* | 0 | -1
O=S(=O)(Nc1ccccn1)c1ccc(Cl)c2ccccc12 | 1 | -2 | 31* | -1 | 2
COc1ccc(CC2(CO)CCN(Cc3cnn(-c4ccccc4OC)c3)CC2)cc1 | -24 | -16 | 79* | 1 | -5
CC(=O)c1ccc(N2CCN(S(=O)(=O)c3ccc4c(c3)CC(C)N4C(=O)C3CCC3)CC2)cc1 (stereo unspecified) | x | -6 | x | -1 | x
COc1ccc(OCCNC(=O)c2ccc(C)cc2)cc1 | -4 | x | x | x | 4
Cc1nn(C)c2c1c(C(F)(F)F)cc(=O)n2C(C)C(=O)NCCc1ccccc1 (stereo unspecified) | x | -4 | x | 0 | x
O=C(NCCCN1CCN(CCCNC(=O)c2cccc(Cl)c2)CC1)c1cccc(Cl)c1 | -24 | -11 | 2 | -1 | -2
COC(=O)c1ccccc1NC(=O)NCc1ccc2c(c1)OCO2 | -15 | -11 | 34* | 0 | 0
Cc1ccc(NC(=O)c2nc[nH]c2C(=O)NC2CCN(C(=O)OC(C)(C)C)CC2)cc1 | -8 | x | x | x | -2
O=c1[nH]nc(CNc2ccc(O)cc2)c2ccccc12 | 71* | 16 | -17 | 1 | 14
COc1ccccc1NC(=O)NCC(c1ccco1)N1CCCCC1 (stereo unspecified) | -28 | -15 | 39* | 0 | -4
Cc1ccc(NC(=S)Nc2ccc3[nH]c(=O)[nH]c3c2)cc1C | -15 | 11 | -4 | 0 | -8
CCOC(=O)Cn1c(C)c(Br)c(=O)c2cccc(C)c21 | -27 | -11 | 31* | 0 | -3
OCCOCCN1CCN(C(c2ccccc2)c2ccc(Cl)cc2)CC1 (stereo unspecified) | -36 | -29 | 72* | 2 | -4
CN(Cc1ccc2c(c1)OCCO2)C(=O)CN1C(=O)NC2(CCCCC2)C1=O | -9 | 4 | -7 | 0 | -6
SMILES | D2 PAM-1 | D2 PAM-2 | D2 antagonist | D2 ag-1 | D2 ag-2
Cc1nc(Oc2ccccc2)c2ccsc2n1 | -7 | 30* | 5 | -2 | -3
CC(=O)N(C)c1nnc(-c2ccccn2)s1 | 13 | 1 | 43* | -1 | -3
S=C(NCc1ccco1)Nc1ccccc1 | -3 | 8 | 31* | 0 | 2
O=C(CCc1ccccc1)Nc1ccnn1C1CCN(C/C=C/c2ccccc2)CC1 | -47 | 2 | -16 | 7 | -1
Cc1ccc(C(=O)NCc2ccccc2CN2CCCC2)cc1S(=O)(=O)N1CCOCC1 | -31 | -28 | 51* | 0 | -1
O=C(c1ccccc1Br)N(Cc1ccco1)Cc1ccco1 | x | -5 | x | -1 | x
Cc1cccc(-c2nc(C(N)=O)c3c(n2)n(-c2ccc4c(c2)OCO4)c(=O)n3C)c1 | x | x | x | 1 | x
CCOc1ccc(C(=O)Nc2nnc(C)s2)cc1OCC | -6 | -7 | 6 | 0 | -1
O=C(NC1CCN(Cc2ccccc2)CC1)c1ccccc1Cl | -65 | -19 | 9 | -1 | -4
Cc1c(C)c2ccc(OCC(=O)Nc3ccccn3)cc2oc1=O | -4 | 10 | 36* | 0 | -3
O=C(NNC(=O)c1cc2ccccc2o1)c1ccc(F)cc1 | -15 | -3 | 8 | -1 | -2
O=c1c2nncn2c2cc(C(F)(F)F)ccc2n1CCNc1ncc(C(F)(F)F)cc1Cl | -2 | -4 | -15 | -2 | -5
COC(=O)CN1C(=O)C(C)(C)Oc2ccc(C(=O)Nc3ccccc3F)cc21 | -3 | 31* | 18 | -1 | 3
Cc1cccc(C(=O)OC(C)C(=O)NCC2CCCCC2)c1O (stereo unspecified) | 2 | -1 | -19 | 0 | 0
O=C(CN1CCN(c2ccc(F)cc2)CC1)N1N=CCC1c1ccccc1 (stereo unspecified) | -19 | 2 | 36* | 0 | 1
Fc1ccccc1CNc1ncnc2sccc12 | 1 | 2 | -1 | 1 | -1
O=C(C1=C(O)C(=O)N(c2nc3ccc(Cl)cc3s2)C1c1ccco1)c1ccco1 (stereo unspecified) | -3 | 19 | 8 | -1 | 1
CCOC(=O)C1CCN(S(=O)(=O)c2ccccc2[N+](=O)[O-])CC1 | 5 | x | x | x | -11
O=C1C(Nc2cccc(O)c2)=C(N2CCCCC2)C(=O)c2ccccc21 | 65* | 4 | -5 | 0 | 4
CCn1c(NCc2ccccn2)nc2c1c(=O)n(C)c(=O)n2C | 13 | 63* | 1 | 0 | -1
O=C(c1cccc(Br)c1)N1CCN(c2ccc(N3CCOCC3)nn2)CC1 | -8 | -15 | 33* | 0 | -3
CCN(CC)CCn1c(NCc2ccc(OC)cc2)nc2ccccc21 | -30 | -38 | 75* | 0 | -3
COc1cc(CN2CCc3ccccc3C2)ccc1O | -30 | -22 | 19 | 5 | -2
Cn1cc(CC(=O)NCCN2CCOCC2)c2ccccc21 | -10 | 39* | 24 | 0 | 0
CCOC(=O)c1ccc(CN(Cc2ccc(F)cc2)S(=O)(=O)c2ccc(F)c(C(=O)Nc3ccccc3C(F)(F)F)c2)cc1 | x | 7 | x | 0 | x
SMILES | D2 PAM-1 | D2 PAM-2 | D2 antagonist | D2 ag-1 | D2 ag-2
CCOc1ccc(NS(=O)(=O)c2ccc(-c3cc(C)no3)s2)cc1 | x | 1 | x | 1 | x
Cc1ccc(S(=O)(=O)Cc2ccc(C(=O)N3CCc4ccccc4C3)o2)cc1 | -10 | 58* | -16 | 0 | 1
Cc1cccc(N2CCN(C(=O)Cn3ncc4c([nH]c5ccccc54)c3=O)CC2C)c1 (stereo unspecified) | x | x | x | 1 | x
O=C(CN1CCN(c2ccccc2F)CC1)c1c[nH]c2ccc(F)cc12 | -23 | -16 | 35* | -1 | 0
CSc1ncc(C(=O)N2CCN(c3ccc(Cl)cc3)CC2)c(C)n1 | x | 1 | x | -1 | x
C=CCNC(=S)NNC(=O)C(CCC(C)C)CC(C)O (stereo unspecified) | 2 | -12 | 45* | 0 | 2
